# The supplement of paper PMC6555819
# System: VDR:RXRa (NR concentration 270 nM, RXRa partner concentration 90 nM)
# Test: PBM binding z-score (relative to random genomic background probes); higher = stronger binding; sequences stand for … in GC…GCGATTGACAGCGTAGAATGAAGG
# In short: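 Antibodies against each partner of ligand-free nuclear receptor dimers (one per run) detected binding on custom Agilent 4×180K protein-binding microarrays after 1 h incubation. The double-stranded probes had 34-nt variable regions carrying direct-repeat seeds, single-nucleotide variants, half-site ablations and random human genomic background sequences. Binding z-scores, from regression-normalized fluorescence, use the random background probes as reference.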
row,Sequence,PBM binding z-score
1,ACTCGGAGTACAAAGGTCAGAGCTACGCCAGTGA,3.59
2,GCTCGCAGGACAAGGTCAGAGCTTTGTCCGTAGA,0.842
3,ATCGAAAGGTCGAAGGTGAGTATCCCCACCCGAA,2.53
4,GTACCAAGGTGAATAGGTCGTTGAGGAGTAGGCG,0.845
5,CCTACTGGGCCAAAAAGGTCATTGGTGCCGATAA,5.2
6,ACTATTAGTTGAGACGAGGGGAACCGATAGGTTG,-0.291
7,TCAGACAGGTGAAGGTAACTTAGGTACGCAGTCG,1.02
8,GCCAGCAGGCCATTTGGGTCACTCAATGACGGGC,0.978
9,GCTATTAGTTGAAAGGGCAACTGAATGATTCTCG,0.488
10,TAGCCTAGGTCAAATCGGGCCAGTATACGCTATA,2.7
11,CAAACTAGGTCATCGGAAGGTCAAAGTCCGCATG,5.72
12,GGAACTAGGGCATTCGAGTTGATAGCATGGCGAT,1.23
13,TCTTGAAGATCAACAGGAGGTTAAGAAAGATCGA,0.872
14,ACAGACAGGTGAGTGAAGGTATCTCAGCTGGACG,-0.617
15,CAAACTAGGTCAAGCTCAAAGTCGGTTTGTGCCA,1.7
16,AATACAGGGTCATCGTAGCCCAGAGTACGCACAG,4.83
17,CCTGCTAGGTCATGGTAAGCTAATCTACAGTATG,1.49
18,GCTAGCAGGCCATTTGGGTCACTCAGTGACGGGC,0.711
19,TCAGACAGGTGAAGATAACTCAGGTACGCAGTCG,0.709
20,CCAGACAGGTGAGAAGGTAACTTAGCCTCGATTA,0.0956

row,Sequence,PBM binding z-score
1,TAGCCTAGGTCATGCGGTCCAGTATAGTGTCGGC,4.75
2,ACTAGTTGGTCAGCGGAGGTCACACACAATTCGG,3.98
3,TGAATGAGGTTAAAGATCACGGAACGTGGCGTCG,2.22
4,TATACAGGGTCAAAGGCCAGGGTACGAATGTCGA,4.93
5,CCTTACGGGACACGAGGTTATAGCACGACGAGCG,0.648
6,CTACCAAGGTGAACAAGGTCGTTGAATACTATTC,5.99
7,CCGACTGGGACAAGGTTACCATAACGCACAGCCA,0.2
8,CCTAGTTGGTCAAGTTCACACACGCTATAGGTAC,3.96
9,ATTAGCAGGCCAAGTTTGGGTCACTCAAACAAAG,0.833
10,GATACAGGGTCACGGCCAGAGTACGCGTATTGAT,5.4
11,GCTAGCAGGCCATTTGGGTCGCTCAATGACGGGC,-0.563
12,TCTAGCAGGCCAGAGGCTCACTCAAGAGGTACGG,-0.485
13,ATCGAAAGGTCGAAGCTGAGTATACCCACCCGAA,2.47
14,CATTCAGGGTCAGCTAGGCCAGAGTAGGGACGGC,4.34
15,TTTGCTAGGTCAGTTGGTCAGCTAACGAGCTGCC,0.134
16,ACAGACAGGTGCTGAAGGTAACTCAGGCTATCAT,-0.264
17,AGAAGGAGGTTAAGATCAGGGAAACAGAATACAT,0.978
18,AGAATGAGGTTAAGATCAGGCAAACAGAATACAT,1.23
19,CCTACTGGGCCAACGTCATTGATCAGTCAAAGCA,-0.476
20,GCTAGCAGGCCGTTTGGGTCACTCAATGACGGGC,0.00602
